PubChem BioAssay AID1159580 (chemical genetic matrix, 2015)
Several values for one entry are separate records, joined by “and”; a condition that tells them apart may be missing. Equal values may be shown once. Out of some 5,500 compounds screened, about 2,000 (36%) were called active. Another 18% or so got no clear call; they are omitted. No stated cut-off is given here; in the data, active means normalized growth mostly below about 0.91 (no sharp cut-off); inconclusive means no clear call, values can overlap the other calls; inactive means mostly above about 0.92. The list shows a part of the results.

Test: chemical genetic growth profiling, strain panel (AID 1159580);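 further: tested at 20 µM; growth read once vehicle control cultures reached saturation at 30 °C; 1 = growth at the plate median or of vehicle wells; lower values mean less growth of the strain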
Details: growth OD

Measured: normalized growth

C/C=C(/C)C(=O)O[C@H]1CC[C@@]2(C)[C@@H]3CC[C@H]4[C@]5(O)C[C@H](O)[C@@]6(O)[C@@H](CN7C[C@@H](C)CC[C@H]7[C@@]6(C)O)[C@]5(O)C[C@@]42O[C@]13O
inactive: S. cerevisiae deletion strains, locus YBR021W, strain FUR4, active compounds read low 1 | S. cerevisiae deletion strains, locus YBR229C, strain ROT2, active compounds read low 1.01 | S. cerevisiae deletion strains, locus YCL029C, strain bik1, active compounds read low 0.988 | S. cerevisiae deletion strains, locus YDL035C, strain GPR1, active compounds read low 0.991 | S. cerevisiae deletion strains, locus YDL074C, strain BRE1, active compounds read low 0.981 | S. cerevisiae deletion strains, locus YDL101C, strain DUN1, active compounds read low 1.02 | S. cerevisiae deletion strains, locus YDL185W, strain tfp1, active compounds read low 0.966 | S. cerevisiae deletion strains, locus YDL192W, strain arf1, active compounds read low 0.966 | S. cerevisiae deletion strains, locus YDR101C, strain arx1, active compounds read low 0.981 | S. cerevisiae deletion strains, locus YDR162C, strain NBP2, active compounds read low 1.05 | S. cerevisiae deletion strains, locus YDR318W, strain mcm21, active compounds read low 0.987 | S. cerevisiae deletion strains, locus YDR388W, active compounds read low 0.98 | S. cerevisiae deletion strains, locus YDR502C, strain sam2, active compounds read low 0.988 | S. cerevisiae deletion strains, locus YEL061C, strain CIN8, active compounds read low 1 | S. cerevisiae deletion strains, locus YER110C, active compounds read low 0.964 | S. cerevisiae deletion strains, locus YER155C, strain BEM2, active compounds read low 1 | S. cerevisiae deletion strains, locus YER167W, strain BCK2, active compounds read low 0.995 | S. cerevisiae deletion strains, locus YGL078C, strain dbp3, active compounds read low 0.993 | S. cerevisiae deletion strains, locus YGL086W, strain mad1, active compounds read low 0.975 | S. cerevisiae deletion strains, locus YGL248W, strain PDE1, active compounds read low 1.03 | S. cerevisiae deletion strains, locus YGR078C, strain PAC10, active compounds read low 1.05 | S. cerevisiae deletion strains, locus YGR135W, strain pre9, active compounds read low 0.993 | S. cerevisiae deletion strains, locus YGR252W, strain gcn5, active compounds read low 1.11 | S. cerevisiae deletion strains, locus YHR030C, strain SLT2, active compounds read low 0.988 and 0.996 | S. cerevisiae deletion strains, locus YHR079C, strain IRE1 (second series), active compounds read low 0.969 | S. cerevisiae deletion strains, locus YHR079C, strain IRE1, active compounds read low 0.969 | S. cerevisiae deletion strains, locus YHR094C, strain hxt1, active compounds read low 0.981 | S. cerevisiae deletion strains, locus YHR129C, strain ARP1, active compounds read low 0.996 | S. cerevisiae deletion strains, locus YHR200W, strain rpn10, active compounds read low 0.964 | S. cerevisiae deletion strains, locus YIL066C, strain RNR3, active compounds read low 1.01 | S. cerevisiae deletion strains, locus YIL073C, strain SPO22, active compounds read low 0.949 | S. cerevisiae deletion strains, locus YIL125W, strain kgd1, active compounds read low 1 | S. cerevisiae deletion strains, locus YIR030C, strain dcg1, active compounds read low 0.977 | S. cerevisiae deletion strains, locus YJL095W, strain BCK1, active compounds read low 1.05 and 0.999 | S. cerevisiae deletion strains, locus YJL134W, strain LCB3, active compounds read low 0.996 | S. cerevisiae deletion strains, locus YJL168C, strain set2, active compounds read low 0.982 | S. cerevisiae deletion strains, locus YJL187C, strain SWE1 (second series), active compounds read low 1.07 | S. cerevisiae deletion strains, locus YJR043C, strain POL32, active compounds read low 1.02 | S. cerevisiae deletion strains, locus YJR066W, strain TOR1, active compounds read low 0.928 | S. cerevisiae deletion strains, locus YKL009W, strain mrt4, active compounds read low 0.948 | S. cerevisiae deletion strains, locus YKL068W, active compounds read low 0.987 | S. cerevisiae deletion strains, locus YKL085W, strain MDH1 (second series), active compounds read low 0.979 | S. cerevisiae deletion strains, locus YKL085W, strain MDH1, active compounds read low 0.979 | S. cerevisiae deletion strains, locus YKR001C, strain vps1, active compounds read low 0.965 | S. cerevisiae deletion strains, locus YLR039C, strain RIC1, active compounds read low 0.908 | S. cerevisiae deletion strains, locus YLR058C, strain SHM2, active compounds read low 1.01 | S. cerevisiae deletion strains, locus YLR102C, strain apc9, active compounds read low 0.975 | S. cerevisiae deletion strains, locus YLR113W, strain HOG1, active compounds read low 0.995 | S. cerevisiae deletion strains, locus YLR262C, strain YPT6, active compounds read low 0.934 | S. cerevisiae deletion strains, locus YLR268W, strain sec22, active compounds read low 0.97 | S. cerevisiae deletion strains, locus YLR330W, strain CHS5, active compounds read low 0.986 | S. cerevisiae deletion strains, locus YLR342W, strain FKS1 (second series), active compounds read low 1.05 | S. cerevisiae deletion strains, locus YLR371W, strain rom2, active compounds read low 0.982 | S. cerevisiae deletion strains, locus YLR418C, strain cdc73, active compounds read low 0.988 | S. cerevisiae deletion strains, locus YML016C, strain PPZ1, active compounds read low 1 | S. cerevisiae deletion strains, locus YML032C, strain rad52, active compounds read low 1 | S. cerevisiae deletion strains, locus YML124C, strain tub3, active compounds read low 0.984 | S. cerevisiae deletion strains, locus YMR078C, strain ctf18, active compounds read low 0.958 | S. cerevisiae deletion strains, locus YMR223W, strain ubp8, active compounds read low 1 | S. cerevisiae deletion strains, locus YMR263W, strain SAP30, active compounds read low 1.01 | S. cerevisiae deletion strains, locus YMR307W, strain GAS1, active compounds read low 1.15 | S. cerevisiae deletion strains, locus YNL067W, strain RPL9B, active compounds read low 1.03 | S. cerevisiae deletion strains, locus YNL183C, strain NPR1, active compounds read low 0.974 | S. cerevisiae deletion strains, locus YNL233W, strain BNI4, active compounds read low 1.03 | S. cerevisiae deletion strains, locus YNL250W, strain rad50, active compounds read low 0.962 | S. cerevisiae deletion strains, locus YNL271C, strain bni1, active compounds read low 0.994 | S. cerevisiae deletion strains, locus YNL298W, strain CLA4, active compounds read low 0.993 | S. cerevisiae deletion strains, locus YNL307C, strain MCK1, active compounds read low 0.995 | S. cerevisiae deletion strains, locus YNR052C, strain pop2, active compounds read low 1.01 | S. cerevisiae deletion strains, locus YOL012C, strain htz1 0.767 | S. cerevisiae deletion strains, locus YOL147C, strain pex11, active compounds read low 0.991 | S. cerevisiae deletion strains, locus YOR061W, strain CKA2, active compounds read low 1 | S. cerevisiae deletion strains, locus YOR069W, strain VPS5, active compounds read low 0.997 | S. cerevisiae deletion strains, locus YOR136W, strain idh2, active compounds read low 0.981 | S. cerevisiae deletion strains, locus YOR144C, strain elg1, active compounds read low 1.01 | S. cerevisiae deletion strains, locus YOR184W, strain ser1, active compounds read low 0.993 | S. cerevisiae deletion strains, locus YOR231W, strain MKK1, active compounds read low 1.01 | S. cerevisiae deletion strains, locus YOR316C, strain cot1, active compounds read low 0.98 | S. cerevisiae deletion strains, locus YPL256C, strain CLN2, active compounds read low 0.983 | S. cerevisiae deletion strains, locus YPR119W, strain clb2, active compounds read low 0.963 | S. cerevisiae deletion strains, locus YPR141C, strain kar3, active compounds read low 0.981 | S. cerevisiae deletion strains, locus YPR163C, strain tif3, active compounds read low 0.977 | S. cerevisiae deletion strains, locus YPR167C, strain met16, active compounds read low 0.957 | S. cerevisiae deletion strains, strain wtn01, active compounds read low 0.977 | S. cerevisiae strains, strain wild type, active compounds read low 1.01
